Records with an inconclusive call do not appear. The source made the active and inactive calls. Unless noted, calls follow the shape of the dose curve; as a rule, active = well fitted curve in the direction sought with a large enough effect in the repeat runs; inconclusive = weak or mixed curves; inactive = no such curve, though single readings can be large; an effect the other way counts as inactive or inconclusive.
How the values were obtained:
[1] = qHTS assay for small molecules that induce genotoxicity in human embryonic kidney cells expressing luciferase-tagged ATAD5 (AID 651632); also: nearly all actives have a fitted effect of over 15% in size
Method in brief: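 A rise in luciferase signal from ATAD5-tagged HEK293T cells marks genetic stress. Cells were exposed to compounds for 16 hr at 37C, 5% CO2, then luciferase was quantified after a 30 min room-temperature incubation with Amplite.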

[2] = qHTS assay for small molecules that induce genotoxicity in human embryonic kidney cells expressing luciferase-tagged ATAD5 - cell viability (AID 651634; calls by dose curve; also: nearly all actives have a fitted effect of over 25% in size)
Method in brief: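 Cytotoxicity counter-readout: after 15.5 hr compound treatment at 37C, live-cell protease activity in ATAD5-luciferase HEK293T cells measured by CellTiter-Fluor fluorescence, 30 min development at 37C.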

[3] = qHTS assay for small molecule disruptors of the mitochondrial membrane potential - cell viability (AID 720634; calls by dose curve;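 also: human HepG2 liver cancer cells; series mostly up to about 83 µM; nearly all actives have a fitted effect of over 20% in size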)
Method in brief: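 Cytotoxicity was quantified from ATP content by CellTiter-Glo luminescence in the same wells as the MMP dye read-out. HepG2 (2,000 cells/well) were plated overnight and exposed to compounds for 1 hr at 37 C.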

[4] = qHTS assay for small molecule disruptors of the mitochondrial membrane potential (AID 720635); also: potency is read from the fitted curve at half-maximal effect
Method in brief: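 HepG2 cells (2,000/well) attached overnight at 37C, then took compound for 1 hr at 37C, 5% CO2. Mito-MPS dye was added for 30 min; fluorescence was read at 490/535 nm (monomers) and 540/590 nm (aggregates).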

[5] = qHTS assay to test for compound auto fluorescence at 590 nm (red) in HepG2 cells (AID 720674)
Method in brief: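 Compound auto-fluorescence is scored relative to Rose Bengal sodium, measured at 540/590 nm in live HepG2 cultures after 1 hr compound contact (37 C, 5% CO2).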

[6] = qHTS assay to test for compound auto fluorescence at 535 nm (green) in HepG2 cells (AID 720675)
[7] = qHTS assay to test for compound auto fluorescence at 460 nm (blue) in HEK293 cells (AID 720678)
Method in brief: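 Intrinsic compound fluorescence is recorded in live HEK293 cultures after overnight incubation at 37C, 5% CO2, using excitation 405 nm and emission 460 nm. Values are referenced to triamterene.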

[8] = qHTS assay to test for compound auto fluorescence at 590 nm (red) in HEK293 cells (AID 720679)
Method in brief: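 Red autofluorescence, HEK293 cells: 2,000 cells/well; attach 4-5 hr 37C; add 23 nL cpd or DMSO; incubate o/n 37C 5% CO2; read Ex540/Em590; Rose Bengal sodium reference.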

[9] = qHTS assay to test for compound auto fluorescence at 535 nm (green) in HEK293 cells (AID 720680)
[10] = qHTS assay to test for compound auto fluorescence at 460 nm (blue) in HEK293 cell free culture (AID 720681)
Method in brief: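 Test compounds were pinned into cell-free culture medium (DMEM with 10% FBS) and fluorescence was read directly at Ex/Em 405/460 nm. Signals were expressed as fluorescence equivalents of triamterene, with DMSO vehicle as control.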

[11] = qHTS assay to test for compound auto fluorescence at 535 nm (green) in HEK293 cell free culture (AID 720682)
Method in brief: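 Steps: dispense DMEM/10% FBS into empty wells; pin in compound or DMSO; measure fluorescence at 485/535 nm. Values are fluorescein equivalents.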

[12] = qHTS assay to test for compound auto fluorescence at 590 nm (red) in HEK293 cell free culture (AID 720683)
Method in brief: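 Tox21 10K library compounds were pinned into cell-free DMEM with 10% FBS and fluorescence was read at excitation 540 nm. Activity is expressed as Rose Bengal sodium equivalency.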

[13] = qHTS assay to test for compound auto fluorescence at 590 nm (red) in HepG2 cell free culture (AID 720684)
Method in brief: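 Readout: intrinsic compound fluorescence at 590 nm emission after 540 nm excitation, scaled to Rose Bengal sodium. Matrix was cell-free MEM with 10% FBS; DMSO vehicle wells served as control.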

[14] = qHTS assay to test for compound auto fluorescence at 460 nm (blue) in HepG2 cell free culture (AID 720685)
Method in brief: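 Cell-free plates of MEM plus 10% FBS received 23 nL compound or DMSO vehicle; blue-channel (405/460 nm) intensity scored against triamterene as reference fluorophore.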

[15] = qHTS assay to test for compound auto fluorescence at 535 nm (green) in HepG2 cell free culture (AID 720686)
[16] = qHTS assay to test for compound auto fluorescence at 460 nm (blue) in HepG2 cells (AID 720687)
Method in brief: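 Cells (2,000/well in MEM with 10% FBS) attached overnight at 37 C, then were exposed to compound or DMSO for 1 hr at 37 C, 5% CO2. Fluorescence read at Ex/Em 405/460 nm, expressed as triamterene-equivalent signal.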

[17] = target: Glucocorticoid receptor (Homo sapiens) (UniProt P04150); experiment: qHTS assay to identify small molecule agonists of the glucocorticoid receptor (GR) signaling pathway (AID 720691; active = well fitted activation curve with a large enough effect in the signal ratio in the repeat runs, not every such curve was filed as active; the % refers to the signal ratio)
Sequence of Glucocorticoid receptor (Homo sapiens) (P04150 whole entry, looked up): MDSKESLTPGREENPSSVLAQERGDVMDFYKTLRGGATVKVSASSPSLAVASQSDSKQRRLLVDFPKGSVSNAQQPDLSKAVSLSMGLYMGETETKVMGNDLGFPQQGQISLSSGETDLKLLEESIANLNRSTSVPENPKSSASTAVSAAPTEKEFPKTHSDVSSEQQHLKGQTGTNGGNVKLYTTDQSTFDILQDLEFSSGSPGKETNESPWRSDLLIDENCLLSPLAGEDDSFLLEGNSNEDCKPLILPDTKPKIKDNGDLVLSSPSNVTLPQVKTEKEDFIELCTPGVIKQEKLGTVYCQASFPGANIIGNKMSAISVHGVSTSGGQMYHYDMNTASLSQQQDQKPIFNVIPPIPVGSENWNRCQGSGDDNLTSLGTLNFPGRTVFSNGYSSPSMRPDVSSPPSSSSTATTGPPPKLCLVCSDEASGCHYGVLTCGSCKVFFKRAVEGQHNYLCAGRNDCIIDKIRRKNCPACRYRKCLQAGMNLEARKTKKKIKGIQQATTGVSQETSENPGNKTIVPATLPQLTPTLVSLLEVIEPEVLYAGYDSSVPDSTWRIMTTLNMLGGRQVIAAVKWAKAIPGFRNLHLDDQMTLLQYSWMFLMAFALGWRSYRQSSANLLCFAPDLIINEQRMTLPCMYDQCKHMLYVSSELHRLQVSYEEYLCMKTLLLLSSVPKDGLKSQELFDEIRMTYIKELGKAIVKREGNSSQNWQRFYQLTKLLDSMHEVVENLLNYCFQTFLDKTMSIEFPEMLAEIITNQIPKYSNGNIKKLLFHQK
Method in brief: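 Agonist-mode qHTS in HeLa cells stably expressing a glucocorticoid-response-element beta-lactamase reporter. Fluorescence intensity read with FRET substrate (2 h, room temperature) after 18 h compound treatment at 37 C.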

[18] = target: Glucocorticoid receptor (Homo sapiens) (UniProt P04150); experiment: qHTS assay to identify small molecule antagonists of the glucocorticoid receptor (GR) signaling pathway (AID 720692; active = well fitted inhibition curve with a large enough effect in the signal ratio in the repeat runs, not every such curve was filed as active; the % refers to the signal ratio; also: potency is read from the fitted curve at half-maximal effect)
Method in brief: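 Inhibition of dexamethasone-driven (5 nM final) beta-lactamase expression was measured in GRE-reporter HeLa cells over 18 h at 37C. Fluorescence was read after 2 h with the B/G FRET substrate at room temperature.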

[19] = qHTS assay for small molecule agonists of the p53 signaling pathway - cell viability (AID 651633; calls by dose curve; also: nearly all actives have a fitted effect of over 30% in size; also: potency is read from the fitted curve at half-maximal effect)
Method in brief: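 p53RE-bla cells, seeded at 4,000 per well and rested 5 h at 37 C/5% CO2, received compounds in DMSO for 16 h at 37 C. CellTiter-Glo was then added, and luminescence was read after 30 min at room temperature to gauge cytotoxicity.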

Measured: Potency

O=C(Cl)c1ccc([N+](=O)[O-])cc1
not listed: [19]
inactive: all other assays above

O=C1CCCCCO1
not listed: [3] | [4] | [14] | [18] | [19]
inactive: all other assays above

OC(CCN1CCCCC1)(c1ccccc1)C1CCCCC1 (stereo unspecified)
not listed: [4] | [17] | [18] | [19]
inactive: all other assays above

O=S1(=O)N=C(O)c2ccccc21
not listed: [1] | [17] | [18] | [19]
inactive: all other assays above

Cc1ccccc1N=Nc1ccc(N=Nc2c(O)ccc3ccccc23)c(C)c1
not listed: [2] | [3] | [11] | [17] | [18] | [19]
inactive: all other assays above

COC(=O)CSc1cc(N=c2sc(=O)n3n2CCCC3)c(F)cc1Cl
not listed: [4] | [17] | [19]
inactive: all other assays above

O=C(O)Cn1c(C(=O)Nc2nc(-c3ccccc3Cl)cs2)cc2ccccc21
active: [4] 26.6 µM
not listed: [2] | [19]
inactive: all other assays above

CCOC(=O)[C@H](CCc1ccccc1)N[C@H]1CCc2ccccc2N(CC(=O)O)C1=O
not listed: [4] | [7] | [10] | [16] | [17] | [18] | [19]
inactive: all other assays above

NC1CCN(c2nc3c(cc2F)c(=O)c(C(=O)O)cn3-c2ccc(F)cc2F)C1 (stereo unspecified)
not listed: [17] | [18] | [19]
inactive: all other assays above

CCCCCOC(=O)c1ccc(O)cc1
active: [4] 6.94 µM
not listed: [1] | [2] | [3] | [14] | [18]
inactive: all other assays above

CCN(CC)CCNC(C(=O)OCCC(C)C)c1ccccc1 (stereo unspecified)
not listed: [4] | [18] | [19]
inactive: all other assays above

O=C1c2cccc(O)c2C(=O)c2c(O)cc(CO)cc21
active: [4] 0.864 µM
not listed: [3] | [18] | [19]
inactive: all other assays above

CCCCCCCCC(CO)CCCCCC (stereo unspecified)
not listed: [4] | [15] | [18] | [19]
inactive: all other assays above

Cc1nc2ccccc2n1Cc1ccc(Cl)cc1
not listed: [3] | [4] | [18] | [19]
inactive: all other assays above

C=CC(=O)OCC(C)OCC(C)OCC(C)OC(=O)C=C (stereo unspecified)
active: [19] 24.3 µM | [18] 43.6 µM
not listed: [1] | [2] | [3] | [4] | [11]
inactive: all other assays above

Cc1ccc(O)c([C@H](CCN(C(C)C)C(C)C)c2ccccc2)c1
not listed: [2] | [4] | [18] | [19]
inactive: all other assays above

From PubChem BioAssay (Tox21)
